# In the library only some 15% were active in any assay of this set; here they are far more common.
# ELG1 DNA repair: inhibitors of ELG1-dependent DNA repair in HEK293T cells. Potency, µM (titrated, usually from 46.1 µM), for the others: at the highest dose activity change, negative = inhibition, usual class: inhibitors. hit rate 2.3% among 330,000. HEK293T ELG1-luciferase reporter, luminescence, 16 h; DNA damage induced by 5-fluorouridine; further: nearly all actives have a fitted effect of over 55% in size
#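 Cells (2,000 per well) received 5-fluorouridine plus test compound or DMSO and were incubated 16 hr at 37 °C, 5% CO2. Luciferase activity was read by luminescence 30 min after ONE-Glo addition; signal suppression marked inhibition of damage-induced ELG1 function.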
# ALOX12 inh: ALOX12 (human) lipoxygenase inhibition. Potency, µM (titrated, usually from 108 µM), for the others: top-dose activity change, negative = inhibition, usual class: inhibitors. P18054. purified 12hLO, xylenol orange hydroperoxide absorbance. AID 1671190. hit rate 1.1% among 580,000
# Target sequence (P18054 whole entry, looked up): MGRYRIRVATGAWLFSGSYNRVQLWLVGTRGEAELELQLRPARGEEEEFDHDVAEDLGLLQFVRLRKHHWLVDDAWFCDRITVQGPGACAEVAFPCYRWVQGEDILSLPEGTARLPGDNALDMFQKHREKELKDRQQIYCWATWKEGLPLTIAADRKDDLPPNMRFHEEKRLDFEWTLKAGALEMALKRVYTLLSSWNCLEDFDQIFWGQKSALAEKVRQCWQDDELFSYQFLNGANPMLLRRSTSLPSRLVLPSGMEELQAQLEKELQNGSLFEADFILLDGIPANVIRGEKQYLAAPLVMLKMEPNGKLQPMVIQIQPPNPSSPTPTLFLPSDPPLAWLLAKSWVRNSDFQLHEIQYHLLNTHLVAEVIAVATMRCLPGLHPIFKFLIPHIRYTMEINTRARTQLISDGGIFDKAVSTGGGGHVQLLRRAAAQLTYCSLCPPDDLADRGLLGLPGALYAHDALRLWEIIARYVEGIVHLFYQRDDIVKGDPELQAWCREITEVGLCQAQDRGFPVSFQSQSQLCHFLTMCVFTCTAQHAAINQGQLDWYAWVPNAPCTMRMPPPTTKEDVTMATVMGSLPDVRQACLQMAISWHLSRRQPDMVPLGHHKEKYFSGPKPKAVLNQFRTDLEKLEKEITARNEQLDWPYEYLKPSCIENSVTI
#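 Hydroperoxide product was detected by ferrous iron/xylenol orange as the 573 to 405 nm absorbance ratio. Arachidonic acid at 40 uM (final) was turned over for 30 min at room temperature by 150 nM human 12hLO, pH 7.0 Hepes buffer, after 15 min compound preincubation.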
# VP16 counter: Gal4-VP16 reporter inhibition counter-screen | Drosophila S2 Gal4-VP16 UAS-luciferase, luminescence, 20 h | Potency, µM (titrated, usually from 53.6 µM), inactives show top-dose activity, negative = inhibition, hits mostly inhibitors | hit rate 3.5% among 310,000;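 further: Gal4-VP16 expression switched on by copper sulfate through the metallothionein promoter; nearly all actives have a fitted effect of over 50% in size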
# RORg inh: blocks mouse ROR gamma transcriptional activity. hit rate 5.4% among 310,000. Potency, µM (titrated, usually from 53.6 µM), for inactives: top-dose activity change, negative = inhibition, actives largely listed as inhibitors. AID 2551. Drosophila S2 Gal4-RORgamma UAS-luciferase reporter, 20 h. P51450; further: nearly all actives have a fitted effect of over 60% in size
#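 Read-out: Photinus luciferase luminescence; inhibitors lower reporter signal. Insect Schneider cells with Gal4-ROR gamma fusion under metallothionein promoter, UAS reporter; 700 uM final copper sulfate induction, 20 hr, ambient temperature.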
# DT40 TDP1 no CPT: qHTS for Inhibitors of human tyrosyl-DNA phosphodiesterase 1 (TDP1): qHTS in cells in absence of CPT; DT40 Tdp1-/- hTDP1 cells, no CPT, ATP luminescence, 48 h; hit rate 15% among 420,000; Potency, µM (doses to about 46.2 µM), without a hit: at the top dose activity change, negative = growth inhibition, hits mostly inhibitors; AID 686978, 2013; further: nearly all actives have a fitted effect of over 55% in size
#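 Seeded 400 DT40-hTDP1 cells/well (vehicle DMSO, no 20 nM CPT); pinned compounds; ≥48 hr at 37 °C; CellTiter-Glo luminescence as viability measure.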
# TDP1 cell CPT: growth inhibition of DT40 Tdp1-/-;hTDP1 cells with camptothecin (screen for TDP1 inhibitors). chicken DT40 Tdp1-/-;hTDP1 cells + 20 nM CPT, ATP luminescence, 48 h. Potency, µM (doses to about 46.2 µM), for the others: at the top dose activity change, negative = growth inhibition, most hits filed as inhibitors. hit rate 12% among 420,000; further: nearly all actives have a fitted effect of over 55% in size
#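 Chicken DT40 Tdp1-/- cells stably complemented with human TDP1 were seeded at 400 cells/well in medium containing 20 nM camptothecin, exposed to pin-transferred compounds, and grown at 37 °C for at least 48 hr. Viability was read as ATP luminescence.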
# Starred values were filed as active, the others as inactive; i = inactive; ? = inconclusive; / = no result given; [ ] = another dose, or the depositor's remark. The call rests on the fitted dose curve; in most records, active means well fitted curve in the direction sought with a large enough effect; inconclusive means small, poorly fitted or top-dose-only effect, or another doubt; inactive means no such curve, though single readings can be large; an effect the other way counts as inactive or inconclusive. On the % scale 0 is the no-effect control and ±100 the full control effect; potency means the concentration at half of the fitted maximal effect.
SMILES,ELG1 DNA repair,ALOX12 inh,VP16 counter,RORg inh,DT40 TDP1 no CPT,TDP1 cell CPT
Cn1c(CNC(=O)c2cc[nH]c2C2CCCNC2)nc2ccccc21 (stereo not drawn),/,81%,/,/,/,/
O=C1CCCN1c1ccc(S(=O)(=O)Oc2ccc(Cl)cc2)cc1[N+](=O)[O-],-11%,9%,-3%,18%,21µM*,21µM*
CC1CCN(S(=O)(=O)c2ccc3c(c2)c(=O)c(C(=O)NCc2ccc(Cl)cc2)cn3C)CC1,/,?,/,/,4.6µM*,-27%
COCCn1nnnc1C(c1cccs1)N1CCN(c2nc3ccccc3s2)CC1 (stereo not drawn),?,7%[57.4 µM],-4%,13%,23µM*,?
O=C(NCC(c1cccnc1)N1CCc2ccccc21)c1ccc(Cl)cc1 (stereo not drawn),/,1%,/,/,12µM*,10µM*
COc1cccc(-c2nn(-c3ccc(C)cc3)cc2C(=O)N(C)CC(=O)Nc2cccc(F)c2)c1,13µM*,0%,/,/,?,18µM*
Cc1ccccc1OCc1nc(-c2ccc(NC(=O)c3ccco3)cc2)no1,?,9%,-28%,-34%,23µM*,?
Cc1ccc(NC(=O)O[C@@H]2CC[C@]3(C)C(CC[C@@H](O)[C@H]3CC(=O)N3CCC[C@H]3CO)[C@]2(C)CO)cc1 (stereo partly drawn),/,6%,/,/,/,/
c1ccc(CCc2nn3c(Cn4nnc5ccccc54)nnc3s2)cc1,9%,-9%,16%,?,?,?
CC(C(=O)NC1CCN(c2cnn(CC3CC3)c(=O)c2)CC1)c1ccccc1 (stereo not drawn),/,40%,/,/,/,/
CCCc1c(-c2ccccc2Br)ncn1Cc1ccccc1OC,/,?,/,/,2.3µM*,2.3µM*
Cc1ccc(-c2noc(CCC(=O)NCCCN3CCN(c4cccc(Cl)c4)CC3)n2)cc1,?,?,14µM*,4µM*,8.2µM*,12µM*
S=C(Nc1ccc(Cl)cc1Cl)Nn1cnnc1,0%,?,-5%,37%[10 µM],-20%,0%
NC(=S)NN=C(Cc1ccccc1)Cc1ccccc1,?,11µM*,5µM*,1.4µM*,3.7µM*,5.8µM*
COc1ccc(CCNC(=O)CSc2n[nH]c(N)n2)cc1,14%,0%,-3%,-15%,0%,-13%
Cc1cccc(/C=c2\s/c(=C\C(=O)C(C)(C)C)[nH]c2=O)c1,?,325%,-8%,28%,?,?
CCN(CC)S(=O)(=O)c1ccc(C(=O)NCCN2C(=O)S/C(=C\c3cccnc3)C2=O)cc1,15µM*,-21%,?,17%,18µM*,?
O=C(COC(=O)c1ccc(O)cc1)Nc1cccc(S(=O)(=O)NC2=NCCCCC2)c1,17%,5%,-2%,3%,-10%,1%
O=c1c2ccccc2nc(N/N=C/c2ccc(O)cc2)n1O,?,114%,-28%,11µM*,-22%,?
CCOc1ccccc1CNC(=O)c1nc(-c2ccc(Cl)cc2)n2c1CCCCC2,/,-15%,/,/,?,23µM*
CCOc1ncccc1C(=O)N1CCN(c2cccc(C)c2C)CC1,-18%,4%,-2%,-21%,0.58µM*,0.52µM*
Cc1ccc(C(=O)NC(=S)N2CCN(c3ccccc3F)CC2)cc1,0%,?,2.8µM*,0.89µM*,-25%,-25%
COC(=O)CNC(=O)C(c1ccccc1)c1ccccc1,/,3%,/,/,/,/
COc1ccc(N=C2NC(=O)/C(=C/c3ccc(O)c(OC)c3)S2)cc1,?,-18%,-11%,-30%[10 µM],?,?
COc1cc(F)ccc1-c1cc(C(=O)NCc2cc(C(F)(F)F)cc(C(F)(F)F)c2)[nH]n1,/,-21%,/,/,-16%,?
CCN(CC)C(=O)CSc1ncnc2c1cnn2Cc1ccccc1,?,6%,1%,5%,12µM*,-28%
